Results on ten compounds are retold here after PubChem BioAssay (Tox21).

Values joined by “and” are separate entries in the source; they are usually repeats but may differ in a detail not shown here. Equal values may be shown once. Inconclusive results are not listed. More than one record can exist for a structure, and the calls need not agree. Active and inactive are the calls of the source. Unless noted, calls follow the shape of the dose curve; as a rule, active = well fitted curve in the direction sought with a large enough effect in the repeat runs; inconclusive = weak or mixed curves; inactive = no such curve, though single readings can be large; an effect the other way counts as inactive or inconclusive.

Assay [1] has as its system thyroid hormone receptor (rat, GH3 cells). The assay can be described thus: qHTS assay to identify small molecule agonists of the thyroid receptor (TR) signaling pathway (AID 743066; calls by dose curve).
Assay [2] concerns the target Estrogen receptor (Homo sapiens) (UniProt P03372). Briefly: qHTS assay to identify small molecule antagonists of the estrogen receptor alpha (ER-alpha) signaling pathway (AID 743069; active = well fitted curve in the direction sought with a large enough effect in the signal ratio in the repeat runs, not every such curve was filed as active; the % refers to the signal ratio). The essentials:
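HEK293 cells stably carrying an ER-alpha-UAS-bla beta-lactamase reporter were pre-cultured overnight in 2% charcoal-stripped FBS medium. Test compounds in DMSO were added together with 17beta-estradiol for 18 hr at 37C. Read-out was fluorescence after 2 hr with LiveBLAzer B/G FRET substrate at room temperature.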

A short description of assay [3]: qHTS assay to identify small molecule antagonists of the estrogen receptor alpha (ER-alpha) signaling pathway - cell viability counter screen (AID 743074; calls by dose curve; also: nearly all actives have a fitted effect of over 45% in size; also: potency is read from the fitted curve at half-maximal effect).
The target of assay [4] is Estrogen receptor (Homo sapiens) (UniProt P03372). The assay can be described thus: qHTS assay to identify small molecule agonists of the estrogen receptor alpha (ER-alpha) signaling pathway (AID 743075; calls by dose curve; also: potency is read from the fitted curve at half-maximal effect).
For assay [5] the target is unchanged. Briefly: qHTS assay to identify small molecule agonists of the estrogen receptor alpha (ER-alpha) signaling pathway using the BG1 cell line (AID 743079). Also: nearly all actives have a fitted effect of over 20% in size. Also: potency is read from the fitted curve at half-maximal effect.
Assay [6] in a line: qHTS assay to identify small molecule antagonists of the estrogen receptor alpha (ER-alpha) signaling pathway using the BG1 cell line (AID 743080; calls by dose curve;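 also: BG1 cells stimulated with 17beta-estradiol alongside compound; nearly all actives have a fitted effect of over 25% in size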; also: potency is read from the fitted curve at half-maximal effect). In short, it runs like this: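 Readout is ONE-Glo luminescence, taken 30 min at room temperature after reagent addition, preceded by a CellTiter-Fluor viability read; BG1-Luc-4E2 cells had received compound and 17beta-estradiol for 21.5 h at 37 C.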

Assay [7] is described as follows: qHTS assay to identify small molecule antagonists of the estrogen receptor alpha (ER-alpha) signaling pathway using the BG1 cell line - cell viability counter screen (AID 743081).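 Also: compound given together with 17beta-estradiol as the ER stimulus; nearly all actives have a fitted effect of over 45% in size.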 Also: potency is read from the fitted curve at half-maximal effect.
For a further assay, the target named is Aromatase (Homo sapiens) (UniProt P11511). The assay can be described thus: qHTS assay to identify aromatase inhibitors (AID 743083). Also: nearly all actives have a fitted effect of over 55% in size. Also: potency is read from the fitted curve at half-maximal effect.
Assay [8] can be described thus: qHTS assay to identify aromatase inhibitors - cell viability counter screen (AID 743084).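 Also: cells stimulated with testosterone during compound exposure; nearly all actives have a fitted effect of over 55% in size.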 Also: potency is read from the fitted curve at half-maximal effect.
In assay [9] the target is Aryl hydrocarbon receptor (Homo sapiens) (UniProt P35869). Briefly: qHTS assay to identify small molecule that activate the aryl hydrocarbon receptor (AhR) signaling pathway (AID 743085). Also: nearly all actives have a fitted effect of over 15% in size. Also: potency is read from the fitted curve at half-maximal effect.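 As to activation: HG2L7.5c1 human HepG2 liver cells with stably integrated DRE-driven firefly reporter; series mostly up to about 70 µM.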 In short, it runs like this: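 HepG2 cells (HG2L7.5c1) stably carrying a firefly luciferase reporter driven by 20 dioxin responsive elements were exposed to compound for 24 h at 37C after a 5 h settling period; luminescence rise (ONE-Glo) indicated activation.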

Assay [10] in a line: qHTS assay to identify small molecule that activate the aryl hydrocarbon receptor (AhR) signaling pathway - cell viability counter screen (AID 743086). Also: nearly all actives have a fitted effect of over 45% in size. Also: potency is read from the fitted curve at half-maximal effect. In short, it runs like this:
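HepG2-AhR-luc (HG2L7.5c1) cells, 4000/well, were preincubated 5 h at 37C, exposed to compound in qHTS format for 24 hr at 37C, then given CellTiter-Fluor for 30 min; viability was read as fluorescence in the reporter wells.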

The target in assay [11] is Peroxisome proliferator-activated receptor gamma (Homo sapiens) (UniProt P37231). The assay can be described thus: qHTS assay to identify small molecule agonists of the peroxisome proliferator-activated receptor gamma (PPARg) signaling pathway (AID 743094; active = well fitted activation curve with a large enough effect in the signal ratio in the repeat runs, not every such curve was filed as active; the % refers to the signal ratio). The essentials: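 Following 5 h plating at 37C, PPARg-bla HEK293H cells receive compound or DMSO for 17 h; fluorescence intensity is recorded after LiveBLAzer B/G loading for 1 h at room temperature.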

The target is the same in assay [12]. The assay can be described thus: qHTS assay to identify small molecule antagonists of the peroxisome proliferator-activated receptor gamma (PPARg) signaling pathway (AID 743191; calls by dose curve; also: series mostly up to about 63 µM; nearly all actives have a fitted effect of over 30% in size). The essentials: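 GeneBLAzer PPARg UAS-bla HEK293H cells carrying a UAS-driven beta-lactamase reporter were plated at 3000 cells/well, preincubated 5 h at 37C, then given compound for 17 h at 37C; LiveBLAzer B/G FRET substrate was read after 1 h at room temperature.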

Assay [13] is described as follows: qHTS assay to identify small molecule antagonists of the peroxisome proliferator-activated receptor gamma (PPARg) signaling pathway - cell viability counter screen (AID 743194). Also: nearly all actives have a fitted effect of over 55% in size. Also: potency is read from the fitted curve at half-maximal effect. The essentials:
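PPARg-UAS-bla HEK293H cells were plated, rested 5 h at 37 C, then treated with compounds plus rosiglitazone (50 nM final) for 17 h at 37 C; viability was then read by CellTiter-Glo luminescence after 30 min at room temperature.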

Assay [14] is described as follows: qHTS assay for small molecule agonists of the antioxidant response element (ARE) signaling pathway (AID 743202; active = well fitted activation curve with a large enough effect in the signal ratio in the repeat runs, not every such curve was filed as active; the % refers to the signal ratio; also: potency is read from the fitted curve at half-maximal effect). In short, it runs like this: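 Read-out: LiveBLAzer B/G FRET substrate fluorescence after 2 h at room temperature, following 16 h compound treatment at 37 C of HepG2 cells carrying an ARE-driven beta-lactamase reporter.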
The nature of assay [15]: qHTS assay for small molecule agonists of the antioxidant response element (ARE) signaling pathway - cell viability counter screen (AID 743203; calls by dose curve; also: nearly all actives have a fitted effect of over 55% in size; also: potency is read from the fitted curve at half-maximal effect). The essentials:
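Compounds in DMSO were pinned onto ARE-bla HepG2 cells plated 5 hrs earlier at 2,000 cells/well. Sixteen hours later at 37C/5% CO2, CellTiter-Glo was added and luminescence measured after 30 min at room temperature.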

The nature of assay [16]: qHTS assay for small molecule activators of the heat shock response signaling pathway - cell viability counter screen (AID 743209). Also: nearly all actives have a fitted effect of over 50% in size. Also: potency is read from the fitted curve at half-maximal effect. In short, it runs like this:
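Counter screen for cytotoxicity in HeLa HSE-bla reporter cells. Treatment was 5 h at 37 C; viability was detected by luminescent ATP assay (CellTiter-Glo) in the same wells as the beta-lactamase read.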

Assay [17] is described as follows: qHTS assay for small molecule activators of the heat shock response signaling pathway (AID 743210; active = well fitted activation curve with a large enough effect in the signal ratio in the repeat runs, with a control signal flat, not every such curve was filed as active; the % refers to the signal ratio; also: series mostly up to about 63 µM). In short, it runs like this: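 HSE-bla HeLa cells (beta-lactamase reporter under heat shock response elements) were exposed to compounds for 5 h at 37 C, then loaded with LiveBLAzer B/G FRET substrate for 2.5 h at room temperature before fluorescence reading.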

Assay [18] can be described thus: qHTS assay to identify small molecule agonists of the peroxisome proliferator-activated receptor delta (PPARd) signaling pathway - cell viability counter screen (AID 743211). Also: nearly all actives have a fitted effect of over 55% in size. Also: potency is read from the fitted curve at half-maximal effect. In short, it runs like this: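 PPARd-bla HEK293H cells (UAS-beta-lactamase reporter) were treated with compounds for 17 h at 37 C. Viability was then read in the same wells by CellTiter-Glo luminescence after 30 min at room temperature.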

Peroxisome proliferator-activated receptor gamma (Homo sapiens), sequence (P37231 whole entry, looked up): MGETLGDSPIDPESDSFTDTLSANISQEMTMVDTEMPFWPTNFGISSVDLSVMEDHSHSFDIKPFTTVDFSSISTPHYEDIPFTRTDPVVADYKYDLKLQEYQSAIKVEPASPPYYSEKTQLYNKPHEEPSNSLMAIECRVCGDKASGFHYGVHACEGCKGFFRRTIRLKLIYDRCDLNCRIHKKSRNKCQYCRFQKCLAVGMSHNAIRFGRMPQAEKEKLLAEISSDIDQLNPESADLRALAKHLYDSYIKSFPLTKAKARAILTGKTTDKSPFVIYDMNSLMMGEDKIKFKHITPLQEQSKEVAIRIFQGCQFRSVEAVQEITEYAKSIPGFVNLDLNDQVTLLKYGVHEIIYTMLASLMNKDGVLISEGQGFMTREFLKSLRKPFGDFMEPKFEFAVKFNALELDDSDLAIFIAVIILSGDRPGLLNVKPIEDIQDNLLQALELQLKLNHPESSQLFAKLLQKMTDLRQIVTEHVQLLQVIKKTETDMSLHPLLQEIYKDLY
Estrogen receptor (Homo sapiens), sequence (P03372 whole entry, looked up): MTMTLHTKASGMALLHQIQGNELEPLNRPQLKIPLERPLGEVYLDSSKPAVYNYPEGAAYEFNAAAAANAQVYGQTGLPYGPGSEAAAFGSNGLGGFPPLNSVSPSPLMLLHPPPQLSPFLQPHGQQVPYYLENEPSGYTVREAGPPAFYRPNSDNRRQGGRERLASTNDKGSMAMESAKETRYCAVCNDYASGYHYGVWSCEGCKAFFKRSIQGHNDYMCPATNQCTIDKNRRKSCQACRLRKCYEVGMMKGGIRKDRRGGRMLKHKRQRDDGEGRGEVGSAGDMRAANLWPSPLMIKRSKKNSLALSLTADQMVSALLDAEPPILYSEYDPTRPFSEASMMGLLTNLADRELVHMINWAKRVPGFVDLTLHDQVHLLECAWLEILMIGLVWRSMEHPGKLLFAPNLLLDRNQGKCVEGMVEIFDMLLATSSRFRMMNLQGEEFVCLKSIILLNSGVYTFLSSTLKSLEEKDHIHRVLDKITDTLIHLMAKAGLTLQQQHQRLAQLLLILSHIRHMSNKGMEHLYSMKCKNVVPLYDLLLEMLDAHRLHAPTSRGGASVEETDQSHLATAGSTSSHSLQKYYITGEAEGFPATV
Aromatase (Homo sapiens), sequence (P11511 whole entry, looked up): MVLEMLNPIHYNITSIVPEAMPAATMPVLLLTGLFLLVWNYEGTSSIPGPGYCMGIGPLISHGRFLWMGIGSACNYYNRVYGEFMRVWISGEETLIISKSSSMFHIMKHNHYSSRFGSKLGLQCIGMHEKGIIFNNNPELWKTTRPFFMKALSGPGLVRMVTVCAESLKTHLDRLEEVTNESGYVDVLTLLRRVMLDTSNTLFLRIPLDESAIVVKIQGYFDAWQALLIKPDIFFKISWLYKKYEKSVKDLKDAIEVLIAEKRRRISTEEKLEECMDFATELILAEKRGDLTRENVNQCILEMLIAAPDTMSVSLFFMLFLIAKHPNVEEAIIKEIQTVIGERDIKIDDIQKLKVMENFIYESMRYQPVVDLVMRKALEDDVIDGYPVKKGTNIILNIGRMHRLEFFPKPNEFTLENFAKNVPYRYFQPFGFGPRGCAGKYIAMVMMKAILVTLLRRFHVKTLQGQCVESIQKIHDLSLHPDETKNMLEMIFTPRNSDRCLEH
Aryl hydrocarbon receptor (Homo sapiens), sequence (P35869 whole entry, looked up): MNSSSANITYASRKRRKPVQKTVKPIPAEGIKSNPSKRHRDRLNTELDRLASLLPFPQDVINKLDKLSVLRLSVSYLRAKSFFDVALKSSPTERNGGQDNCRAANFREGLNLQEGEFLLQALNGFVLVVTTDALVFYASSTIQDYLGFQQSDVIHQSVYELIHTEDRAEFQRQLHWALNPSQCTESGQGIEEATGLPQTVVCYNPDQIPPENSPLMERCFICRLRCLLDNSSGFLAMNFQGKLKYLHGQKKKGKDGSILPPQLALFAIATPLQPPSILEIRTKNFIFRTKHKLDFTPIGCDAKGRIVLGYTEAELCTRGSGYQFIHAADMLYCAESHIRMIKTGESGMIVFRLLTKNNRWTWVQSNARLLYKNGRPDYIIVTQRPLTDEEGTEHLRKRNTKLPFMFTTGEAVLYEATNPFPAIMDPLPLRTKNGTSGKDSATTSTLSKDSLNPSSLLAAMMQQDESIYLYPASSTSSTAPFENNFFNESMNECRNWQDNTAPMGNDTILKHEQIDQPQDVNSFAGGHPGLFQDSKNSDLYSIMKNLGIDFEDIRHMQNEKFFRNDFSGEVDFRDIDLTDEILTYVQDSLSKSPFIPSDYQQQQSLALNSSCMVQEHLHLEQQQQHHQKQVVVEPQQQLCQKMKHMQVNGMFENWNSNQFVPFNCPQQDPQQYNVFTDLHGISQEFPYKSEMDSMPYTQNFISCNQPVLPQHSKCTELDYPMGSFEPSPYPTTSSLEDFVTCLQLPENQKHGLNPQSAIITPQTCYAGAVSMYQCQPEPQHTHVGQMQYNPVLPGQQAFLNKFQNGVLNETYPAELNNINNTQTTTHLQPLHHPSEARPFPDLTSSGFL

For the compound `Cc1cccc([N+](=O)[O-])c1C(=O)O`, the Potency result in [1], in [2], in assay [3], in assay [4], in assay [5] and in assay [6] was “inactive” throughout. Moreover, the Potency entry (in assay [7]; with Aromatase (Homo sapiens); in assay [8]; in assay [9]; in assay [10]; in [11]) was “inactive” in each case. The Potency result in assay [12], in assay [13], in assay [14], in assay [15], in assay [16] and in assay [17] was “inactive” throughout. Further, the Potency entry in assay [18] was “inactive”.
For the compound `COC(=O)/C=C/c1ccccc1`, the Potency entry in [1], in assay [2], in assay [3], in assay [4], in assay [6] and in [7] was “inactive” each time. In addition, the Potency entry (with Aromatase (Homo sapiens); in [8]; in assay [9]; in assay [10]; in assay [11]; in assay [12]) was “inactive” throughout. Also, the Potency result in assay [13], in [14], in assay [15], in [16], in assay [17] and in [18] was “inactive” in each case.
In the case of `CC(=O)Nc1ccc(C(=O)CCl)cc1`, the Potency result (in assay [3]; in assay [7]; with Aromatase (Homo sapiens); in assay [9]; in [10]; in assay [11]) was “inactive” in each case. The Potency entry in [17] is “inactive”. Besides, the Potency in assay [8] was 7.7 µM (active); in [13], 13.8 µM (active); in assay [14], 34.6 µM (active); in assay [15], “inactive and 19.3 µM (active)”; in assay [16] it was “inactive and 3.89 µM (active)”; in [18] it was “inactive and 49 µM (active)”.
As to `CC1COc2c(N3CCN(C)CC3)c(F)cc3c(=O)c(C(=O)O)cn1c23` (configuration not stated), the Potency entry (in assay [1]; in assay [3]; in [7]; with Aromatase (Homo sapiens); in assay [8]; in [9]) was “inactive” throughout. Besides, the Potency result in assay [10], in [11], in assay [12], in assay [13], in assay [14] and in assay [15] was “inactive” each time. For the same compound, the Potency entry in assay [16], in assay [17] and in assay [18] was “inactive” each time.
Regarding `Nc1ccc(O)cc1`, the Potency entry in assay [3], in [4], in assay [5], in assay [6], in assay [11] and in assay [13] was “inactive” in each case. Besides, the Potency entry in assay [17] and in assay [18] was “inactive” in each case. The Potency result is “inactive and 63.5 µM (active)” in assay [7]; “inactive and 31.8 µM (active)” in the assay with Aromatase (Homo sapiens); 54.5 µM (active) and 31.8 µM (active) in assay [8]; 54.5 µM (active) and 50.4 µM (active) in assay [10]; 29.8 µM (active) in assay [14]; 12.7 µM (active) and inactive in [15]. Further, in assay [16], the Potency was 25.5 µM (active) and inactive.
`c1ccc2n[nH]nc2c1`: the Potency result (in assay [1]; in assay [3]; in [7]; in the assay with Aromatase (Homo sapiens); in assay [8]; in assay [9]) was “inactive” in each case. Also, the Potency entry in [10], in assay [11], in assay [12], in assay [13], in assay [14] and in assay [15] was “inactive” each time. Further, the Potency entry in assay [16], in assay [17] and in [18] was “inactive” throughout.
Consider `CCN(CC)CCOc1ccc(/C(=C(\Cl)c2ccccc2)c2ccccc2)cc1`, for which the Potency result in assay [1], in assay [7] and in assay [9] was “inactive” throughout. Also, the Potency is 39.7 µM (active) in assay [3]; 3.35 µM (active) and 1.4 µM (active) with Aromatase (Homo sapiens); “inactive and 27.9 µM (active)” in [8]; 17.7 µM (active) in assay [13]; 15.7 µM (active) and 29.8 µM (active) in [15]; 39.7 µM (active) and 29.8 µM (active) in [16]. In addition, the Potency in assay [18] was 35.4 µM (active) and 29.8 µM (active).
With `Nc1nc(=S)c2[nH]cnc2[nH]1`, the Potency result (in assay [1]; in [7]; with Aromatase (Homo sapiens); in [8]; in assay [10]; in assay [12]) was “inactive” in each case. Further, the Potency result in assay [16], in assay [17] and in assay [18] was “inactive” in each case. Further, the Potency in assay [4] was 19 µM [activator] (active) and inactive; in assay [5], 21.1 µM (active) and inactive; in [6] it was “inactive and 750 nM (active)”; in assay [9], “inactive and 61.1 µM (active)”; in [13] it was 2.98 µM (active); in [14], 4.73 µM (active). The Potency in assay [15] is 3.86 µM (active).
Regarding `CC[C@]1(O)C[C@@H]2CN(CCc3c([nH]c4ccccc34)[C@@](C(=O)OC)(c3cc4c(cc3OC)N(C)[C@H]3[C@@](O)(C(=O)OC)[C@H](OC(C)=O)[C@]5(CC)C=CCN6CC[C@]43[C@@H]65)C2)C1`, the Potency in [6] was 3.35 µM (active); in [7], 15 µM (active); in the assay with Aromatase (Homo sapiens), 21.1 µM (active); in assay [10] it was 16.8 µM (active) and 15 µM (active). Further, the Potency entry in [9], in assay [13], in [15], in assay [17] and in assay [18] was “inactive” each time.
Regarding `CC(C)(C)c1ccccc1`, the Potency result in assay [3], in assay [7], in [14], in [15], in [16] and in assay [17] was “inactive” each time. Moreover, the Potency result in assay [18] was “inactive”.
